aSyn 5UTR act: Activators via SNCA 5'UTR binding, MLPCN | 300,000 tested, 7.1% active | alpha-synuclein 5'UTR reporter, activators screen | activity score, % (tested at 7.5 µM), hits read low; in the data active = activity score below about -60%
The depositor's hits bear a star. Not all results are given here.

SMILES	aSyn 5UTR act
Cc1ccc(N(C)/N=C/c2ccc(Cl)cc2Cl)nn1	-92*
CCN(C(=O)c1cc2ccccc2oc1=O)c1ccccc1	-124*
Cc1nc2ccccc2n1/N=C/c1ccc([N+](=O)[O-])o1	-172*
Cc1cccc(-n2c(N)cc(=O)[nH]c2=S)c1	-215*
NCCCn1c(C(=O)c2ccc(Cl)cc2)c2ccc([N+](=O)[O-])cc2[n+]1[O-]	60
COc1ccc2nc(SCC(=O)C(C)(C)C)[nH]c2c1	-134*
Cc1nccc(-c2cc(-c3ccc(Cl)cc3Cl)no2)n1	-135*
Nc1nonc1-c1noc(COc2ccccc2Cl)n1	-162*
COc1ccc(OCc2cc(C(=O)N(C)Cc3nnc(C)o3)no2)c(Cl)c1	-121*
CCOC(=O)CNC(=O)c1ccc2c(c1)OCCO2	-64*
CCCC(=O)N1CCN(c2nc3ccc(Br)cc3s2)CC1	-142*
NC(=O)c1c(NC(=O)c2ccc(F)cc2Cl)sc2c1CCC2	-96*
O=C(O)c1ccc(/C=N/N2CCN(c3ccccc3)CC2)cc1	-207*
O=C(/C=C/c1cccnc1)c1cccc(O)c1	-88*
N/N=C(/Cc1nc2ccccc2[nH]1)c1ccc([N+](=O)[O-])cc1	-75*
COc1ccc(N(C(=O)c2cc3ccccc3oc2=O)C2C=CS(=O)(=O)C2)cc1 (stereo unspecified)	-62*
O=C(NCc1ccco1)C(=O)c1c[nH]c2ccccc12	-79*
CN(C(=O)c1cc(-c2ccc3c(c2)OCO3)on1)c1ccccc1	-167*
Clc1cccc(/C(Cc2nc3ccccc3[nH]2)=N\Nc2ccccc2)c1	-64*
O=C(O)c1ccc(/C=N\Nc2ccccn2)cc1	-79*
CCOc1cc(C2c3c(n[nH]c3C)C(=O)N2c2ccc(Br)cc2)ccc1O (stereo unspecified)	-62*
COc1ccccc1C(=O)Nc1ccc2c(c1)OCO2	-245*
CCOc1ccc(OCc2cccc(C(=O)O)c2)cc1	84
CCCCN(CC)C(=O)c1cc2cc3ccc(Cl)cc3nc2o1	-87*
CC(=O)N1c2ccc(S(=O)(=O)N3CCC(C(=O)NCc4ccccc4Cl)CC3)cc2CC1C (stereo unspecified)	-182*
SMILES	aSyn 5UTR act
Cc1cc(NC(=O)c2ccccc2[N+](=O)[O-])ccc1Br	-130*
COc1cc(/C=C/c2ccc3cccc(O)c3n2)cc(Cl)c1OC	-88*
Cc1ccc(/C=N/N2CCN(c3ccccn3)CC2)o1	-80*
Cc1ccc(C(=O)c2c3ccc([N+](=O)[O-])cc3[n+]([O-])n2CCCN)cc1	63
Cc1nc2cc(-c3ccc(Cl)cc3)nn2c(C)c1CCC(=O)NC(C)c1ccc2c(c1)OCCO2 (stereo unspecified)	74
O=c1c(Cl)c(Cl)cnn1Cc1nnc(-c2ccccc2Br)o1	-66*
CCOc1ccc(NC(=S)NC(=O)/C=C/c2ccc(Br)cc2)c([N+](=O)[O-])c1	-79*
CC1CCCCN1C(=O)C1CC(c2ccc(F)cc2)=NO1 (stereo unspecified)	-89*
CCN1CCN(c2ccc(NC(=O)c3ccc4c(c3)OCO4)cc2)CC1	-123*
Nc1c(-c2ccccn2)cnn1-c1nc(-c2ccc(F)cc2)cs1	-79*
CN(C)c1ccc(/C=C2/SC(=O)N(CCN=C3NS(=O)(=O)c4ccccc43)C2=O)cc1	-66*
COc1ccc(C(=O)CSc2nccn2C)cc1	-80*
CCn1c2ccccc2c2cc(NC(=O)C(=O)N3CCOCC3)ccc21	-63*
CCCNC(=O)c1cc(-c2ccco2)on1	-335*
CCn1c(C)nc2cc(C(=O)NNC(=S)Nc3ccccc3Cl)ccc21	-110*
CC(Oc1c(Cl)cccc1Cl)C1=NCCN1 (stereo unspecified)	-80*
CSc1nnc(NC(=O)C23CC4CC(CC(C4)C2)C3)s1	-128*
Nc1ccc(N2CCCCC2)cc1N1CCCCC1	85
N#CCN1CCN(CC(=O)Nc2ccc(OCc3ccccc3)cc2)CC1	-62*
O=c1[nH]c(Cc2cccs2)nc2scc(-c3ccc(Cl)cc3)c12	-77*
Cc1ccc(C2=N/C(=C\N(C)C)C(=O)O2)cc1	-144*
Cn1c(COc2ccc(F)cc2)nc2ccccc21	-121*
COC(=O)c1ccc(COn2nnc3ccccc32)cc1	-130*
COc1cccc(-n2cnc3sc(-c4ccccc4)cc3c2=O)c1	-184*
CCOC(=O)C1=C(COC(=O)c2cccc(N(C)C)c2)NC(=O)NC1C (stereo unspecified)	-136*
SMILES	aSyn 5UTR act
Cc1ccc2oc(-c3ccco3)nc2c1	-137*
COc1ccc2cc(CCNC(=O)c3cccs3)c(=O)[nH]c2c1	-138*
CC(CC(=O)c1cccs1)CC(=O)c1cccs1	-144*
C/C(=N\NC(=O)c1nnn(-c2nonc2N)c1CN(C)c1ccccc1)c1ccccn1	88
CN1CCN(C(=O)c2ccc(COc3ccc(C(C)(C)C)cc3)o2)CC1	-99*
CCCCN1/C(=C/c2ccc3ccccc3[n+]2CC)Sc2ccccc21	80
NNC(=O)c1sc(-c2ccc(Cl)cc2)cc1N	-82*
O=C(Nc1ccc(CN2CCOCC2)cc1)c1ccc(Cl)cc1Cl	-96*
CCOc1ccc(C(=O)N/N=C/c2ccccc2[N+](=O)[O-])cc1	-126*
O=C(NNc1nc2ccccc2s1)Nc1ccc(F)cc1	-157*

Assay outcomes (PubChem)
